# Data: publication PMC11006913
# Numbering of substitutions follows the chain as printed.
# Legend:
# Assay in all cases: PBM; 200 nM protein, PBS
# Conditions in all cases: dsDNA, one strand shown
# HESX1 [1] = biological target: HESX1 (Homo sapiens, UniProt Q9UBX0 95-180, R109Q)
# HESX1 [2] = biological target: HESX1 (Homo sapiens, UniProt Q9UBX0 95-180, F115L)
# HOXD13 [3] = biological target: HOXD13 (Homo sapiens, UniProt P35453 263-343, T313R)
# SHOX = SHOX (Homo sapiens, UniProt O15266 103-189, R173C)
# HOXD13 [4] = biological target: HOXD13 (Homo sapiens, UniProt P35453 263-343)
# HOXD13 [5] = biological target: HOXD13 (Homo sapiens, UniProt P35453 263-343, T313A)
# HOXA7 [6] = biological target: HOXA7 (Homo sapiens, UniProt P31268 116-202)
# PAX4 [7] = biological target: T1, PAX4 (Homo sapiens, UniProt O43316 9-242, R200K)
# T1 sequence: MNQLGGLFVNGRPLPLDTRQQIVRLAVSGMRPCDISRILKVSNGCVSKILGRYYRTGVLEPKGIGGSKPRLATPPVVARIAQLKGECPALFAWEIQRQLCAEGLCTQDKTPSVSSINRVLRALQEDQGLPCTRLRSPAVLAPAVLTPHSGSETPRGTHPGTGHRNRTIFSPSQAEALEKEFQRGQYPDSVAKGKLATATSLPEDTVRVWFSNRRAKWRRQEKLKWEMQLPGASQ
# HOXB9 [8] = biological target: HOXB9 (Homo sapiens, UniProt P17482 171-250)
# PAX4 [9] = biological target: T2, PAX4 (Homo sapiens, UniProt O43316 9-242, F177Y)
# T2 sequence: T1 sequence with F169Y, K192R
# HOXB9 [10] = biological target: HOXB9 (Homo sapiens, UniProt P17482 171-250, R186Q)
# HOXA7 [11] = biological target: HOXA7 (Homo sapiens, UniProt P31268 116-202, W177C)
# HOXC9 [12] = biological target: HOXC9 (Homo sapiens, UniProt P31274 178-260, K195R)
# HOXC10 [13] = biological target: HOXC10 (Homo sapiens, UniProt Q9NYD6 254-340)
# HOXB6 [14] = biological target: HOXB6 (Homo sapiens, UniProt P17509 132-218, K202E)
# HOXC9 [15] = biological target: HOXC9 (Homo sapiens, UniProt P31274 178-260)
# HOXC9 [16] = biological target: HOXC9 (Homo sapiens, UniProt P31274 178-260, R193K)
# HOXC10 [17] = biological target: HOXC10 (Homo sapiens, UniProt Q9NYD6 254-340, K271E)
# HOXC9 [18] = biological target: HOXC9 (Homo sapiens, UniProt P31274 178-260, R222W)
# HOXB6 [19] = biological target: HOXB6 (Homo sapiens, UniProt P17509 132-218)
# HOXB6 (Homo sapiens, UniProt P17509 132-218), sequence (P17509 132-218): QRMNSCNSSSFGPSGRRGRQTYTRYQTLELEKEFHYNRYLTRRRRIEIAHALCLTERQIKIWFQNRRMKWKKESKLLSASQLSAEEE
# HOXB9 (Homo sapiens, UniProt P17482 171-250), sequence (P17482 171-250): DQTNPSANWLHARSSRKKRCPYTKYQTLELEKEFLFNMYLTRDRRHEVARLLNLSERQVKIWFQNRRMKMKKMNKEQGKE
# HOXB9 (Homo sapiens, UniProt P17482 171-250, R186Q), sequence (P17482 171-250 R186Q): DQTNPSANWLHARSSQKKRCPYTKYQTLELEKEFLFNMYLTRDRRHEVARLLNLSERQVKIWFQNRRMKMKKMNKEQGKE
# HESX1 (Homo sapiens, UniProt Q9UBX0 95-180, R109Q), sequence (Q9UBX0 95-180 R109Q): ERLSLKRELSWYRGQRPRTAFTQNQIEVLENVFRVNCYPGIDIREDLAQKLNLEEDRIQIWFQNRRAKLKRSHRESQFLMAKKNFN
# HOXA7 (Homo sapiens, UniProt P31268 116-202, W177C), sequence (P31268 116-202 W177C): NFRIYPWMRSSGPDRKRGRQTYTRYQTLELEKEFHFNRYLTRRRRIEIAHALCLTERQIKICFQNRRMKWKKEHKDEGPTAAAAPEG
# HESX1 (Homo sapiens, UniProt Q9UBX0 95-180, F115L), sequence (Q9UBX0 95-180 F115L): as the sequence (Q9UBX0 95-180 R109Q) above, with Q15R, F21L counted along it
# HOXD13 (Homo sapiens, UniProt P35453 263-343, T313A), sequence (P35453 263-343 T313A): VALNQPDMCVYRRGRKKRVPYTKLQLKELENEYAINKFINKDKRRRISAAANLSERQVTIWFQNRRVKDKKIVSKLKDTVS
# SHOX, sequence (O15266 103-189 R173C): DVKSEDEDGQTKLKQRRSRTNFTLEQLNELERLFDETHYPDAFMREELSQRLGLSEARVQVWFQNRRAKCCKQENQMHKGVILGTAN
# HOXA7 (Homo sapiens, UniProt P31268 116-202), sequence (P31268 116-202): as the sequence (P31268 116-202 W177C) above, with C62W counted along it
# HOXC10 (Homo sapiens, UniProt Q9NYD6 254-340), sequence (Q9NYD6 254-340): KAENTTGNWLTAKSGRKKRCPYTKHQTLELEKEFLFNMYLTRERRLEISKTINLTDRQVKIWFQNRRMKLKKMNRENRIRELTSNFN
# HOXC10 (Homo sapiens, UniProt Q9NYD6 254-340, K271E), sequence (Q9NYD6 254-340 K271E): as the sequence (Q9NYD6 254-340) above, with K18E counted along it
# HOXC9 (Homo sapiens, UniProt P31274 178-260, R193K), sequence (P31274 178-260 R193K): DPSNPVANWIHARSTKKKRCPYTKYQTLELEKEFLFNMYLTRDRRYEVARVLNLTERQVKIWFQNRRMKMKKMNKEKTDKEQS
# HOXC9 (Homo sapiens, UniProt P31274 178-260, K195R), sequence (P31274 178-260 K195R): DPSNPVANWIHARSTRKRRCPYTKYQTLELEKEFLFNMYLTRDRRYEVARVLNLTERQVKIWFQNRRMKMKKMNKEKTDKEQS
# HOXD13 (Homo sapiens, UniProt P35453 263-343, T313R), sequence (P35453 263-343 T313R): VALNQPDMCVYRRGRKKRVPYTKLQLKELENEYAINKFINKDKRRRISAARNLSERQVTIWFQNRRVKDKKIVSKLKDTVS
# HOXB6 (Homo sapiens, UniProt P17509 132-218, K202E), sequence (P17509 132-218 K202E): as the sequence (P17509 132-218) above, with K71E counted along it
# HOXD13 (Homo sapiens, UniProt P35453 263-343), sequence (P35453 263-343): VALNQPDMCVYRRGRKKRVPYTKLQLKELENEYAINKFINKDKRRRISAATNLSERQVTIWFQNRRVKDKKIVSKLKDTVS
# HOXC9 (Homo sapiens, UniProt P31274 178-260, R222W), sequence (P31274 178-260 R222W): as the sequence (P31274 178-260 R193K) above, with K16R, R45W counted along it
# HOXC9 (Homo sapiens, UniProt P31274 178-260), sequence (P31274 178-260): as the sequence (P31274 178-260 R193K) above, with K16R counted along it
sequence,measurement,setting,value
ACTTTATA,binding signal,HESX1 [1],"7.19 upbm affinity estimate (log intensity, higher = more binding, comparable within an allelic series)"
same,binding signal,HESX1 [2],"7.31 upbm affinity estimate (log intensity, higher = more binding, comparable within an allelic series)"
TCCTGCCA,binding signal,HESX1 [1],"6.52 upbm affinity estimate (log intensity, higher = more binding, comparable within an allelic series)"
same,binding signal,HESX1 [2],"6.6 upbm affinity estimate (log intensity, higher = more binding, comparable within an allelic series)"
CAGAACGC,binding signal,HESX1 [1],"6.49 upbm affinity estimate (log intensity, higher = more binding, comparable within an allelic series)"
same,binding signal,HESX1 [2],"6.48 upbm affinity estimate (log intensity, higher = more binding, comparable within an allelic series)"
GCCGAAAC,binding signal,HESX1 [1],"6.57 upbm affinity estimate (log intensity, higher = more binding, comparable within an allelic series)"
same,binding signal,HESX1 [2],"6.57 upbm affinity estimate (log intensity, higher = more binding, comparable within an allelic series)"
GAAGTCGC,binding signal,HESX1 [1],"6.51 upbm affinity estimate (log intensity, higher = more binding, comparable within an allelic series)"
same,binding signal,HESX1 [2],"6.56 upbm affinity estimate (log intensity, higher = more binding, comparable within an allelic series)"
CAAGCTCA,binding signal,HESX1 [1],"6.46 upbm affinity estimate (log intensity, higher = more binding, comparable within an allelic series)"
same,binding signal,HESX1 [2],"6.53 upbm affinity estimate (log intensity, higher = more binding, comparable within an allelic series)"
CCCGGAGG,binding signal,HESX1 [1],"6.41 upbm affinity estimate (log intensity, higher = more binding, comparable within an allelic series)"
same,binding signal,HESX1 [2],"6.42 upbm affinity estimate (log intensity, higher = more binding, comparable within an allelic series)"
AAGGGCAC,binding signal,HESX1 [1],"6.62 upbm affinity estimate (log intensity, higher = more binding, comparable within an allelic series)"
same,binding signal,HESX1 [2],"6.62 upbm affinity estimate (log intensity, higher = more binding, comparable within an allelic series)"
TGAGCGCA,binding signal,HESX1 [1],"6.51 upbm affinity estimate (log intensity, higher = more binding, comparable within an allelic series)"
same,binding signal,HESX1 [2],"6.46 upbm affinity estimate (log intensity, higher = more binding, comparable within an allelic series)"
GGCGCTAC,binding signal,HESX1 [1],"6.35 upbm affinity estimate (log intensity, higher = more binding, comparable within an allelic series)"
same,binding signal,HESX1 [2],"6.32 upbm affinity estimate (log intensity, higher = more binding, comparable within an allelic series)"
AGAGGAGC,binding signal,HESX1 [1],"6.44 upbm affinity estimate (log intensity, higher = more binding, comparable within an allelic series)"
same,binding signal,HESX1 [2],"6.59 upbm affinity estimate (log intensity, higher = more binding, comparable within an allelic series)"
CTAGGCCC,binding signal,HESX1 [1],"6.51 upbm affinity estimate (log intensity, higher = more binding, comparable within an allelic series)"
same,binding signal,HESX1 [2],"6.46 upbm affinity estimate (log intensity, higher = more binding, comparable within an allelic series)"
CCGCAAGG,binding signal,HOXD13 [3],"9.53 upbm affinity estimate (log intensity, higher = more binding, comparable within an allelic series)"
same,binding signal,SHOX,"7.2 upbm affinity estimate (log intensity, higher = more binding, comparable within an allelic series)"
same,binding signal,HOXD13 [4],"9.5 upbm affinity estimate (log intensity, higher = more binding, comparable within an allelic series)"
same,binding signal,HOXD13 [5],"9.67 upbm affinity estimate (log intensity, higher = more binding, comparable within an allelic series)"
AGCCTGGG,binding signal,SHOX,"7.22 upbm affinity estimate (log intensity, higher = more binding, comparable within an allelic series)"
CATTAGGG,binding signal,HESX1 [2],"6.71 upbm affinity estimate (log intensity, higher = more binding, comparable within an allelic series)"
CGTCCCGC,binding signal,HOXA7 [6],"8.5 upbm affinity estimate (log intensity, higher = more binding, comparable within an allelic series)"
same,binding signal,PAX4 [7],"9.13 upbm affinity estimate (log intensity, higher = more binding, comparable within an allelic series)"
same,binding signal,HOXB9 [8],"8.35 upbm affinity estimate (log intensity, higher = more binding, comparable within an allelic series)"
same,binding signal,PAX4 [9],"9.19 upbm affinity estimate (log intensity, higher = more binding, comparable within an allelic series)"
same,binding signal,HOXB9 [10],"8.38 upbm affinity estimate (log intensity, higher = more binding, comparable within an allelic series)"
same,binding signal,HOXA7 [11],"8.32 upbm affinity estimate (log intensity, higher = more binding, comparable within an allelic series)"
ATTAATGG,binding signal,HOXC9 [12],"12.9 upbm affinity estimate (log intensity, higher = more binding, comparable within an allelic series)"
same,binding signal,HOXA7 [6],"12 upbm affinity estimate (log intensity, higher = more binding, comparable within an allelic series)"
same,binding signal,HOXC10 [13],"12.4 upbm affinity estimate (log intensity, higher = more binding, comparable within an allelic series)"
same,binding signal,PAX4 [7],"11.7 upbm affinity estimate (log intensity, higher = more binding, comparable within an allelic series)"
same,binding signal,HOXB6 [14],"10.2 upbm affinity estimate (log intensity, higher = more binding, comparable within an allelic series)"
same,binding signal,HOXB9 [8],"12.3 upbm affinity estimate (log intensity, higher = more binding, comparable within an allelic series)"
same,binding signal,HOXC9 [15],"12.9 upbm affinity estimate (log intensity, higher = more binding, comparable within an allelic series)"
same,binding signal,HOXC9 [16],"12.9 upbm affinity estimate (log intensity, higher = more binding, comparable within an allelic series)"
same,binding signal,HOXC10 [17],"12.2 upbm affinity estimate (log intensity, higher = more binding, comparable within an allelic series)"
same,binding signal,HOXD13 [5],"11.6 upbm affinity estimate (log intensity, higher = more binding, comparable within an allelic series)"
same,binding signal,HOXB9 [10],"12 upbm affinity estimate (log intensity, higher = more binding, comparable within an allelic series)"
same,binding signal,HOXC9 [18],"11.2 upbm affinity estimate (log intensity, higher = more binding, comparable within an allelic series)"
same,binding signal,HOXA7 [11],"8.96 upbm affinity estimate (log intensity, higher = more binding, comparable within an allelic series)"
same,binding signal,HOXB6 [19],"12.4 upbm affinity estimate (log intensity, higher = more binding, comparable within an allelic series)"
CGCAGGCG,binding signal,SHOX,"7.07 upbm affinity estimate (log intensity, higher = more binding, comparable within an allelic series)"
TAAATTAA,binding signal,PAX4 [7],"11.8 upbm affinity estimate (log intensity, higher = more binding, comparable within an allelic series)"
same,binding signal,SHOX,"9.24 upbm affinity estimate (log intensity, higher = more binding, comparable within an allelic series)"
same,binding signal,PAX4 [9],"11 upbm affinity estimate (log intensity, higher = more binding, comparable within an allelic series)"
CGGCGAGC,binding signal,SHOX,"7.11 upbm affinity estimate (log intensity, higher = more binding, comparable within an allelic series)"
GACTGGCC,binding signal,SHOX,"7.31 upbm affinity estimate (log intensity, higher = more binding, comparable within an allelic series)"
CTCATTAA,binding signal,HOXC9 [12],"12.5 upbm affinity estimate (log intensity, higher = more binding, comparable within an allelic series)"
same,binding signal,HOXA7 [6],"11.5 upbm affinity estimate (log intensity, higher = more binding, comparable within an allelic series)"
same,binding signal,HOXC10 [13],"12.2 upbm affinity estimate (log intensity, higher = more binding, comparable within an allelic series)"
same,binding signal,PAX4 [7],"11.6 upbm affinity estimate (log intensity, higher = more binding, comparable within an allelic series)"
same,binding signal,HOXB6 [14],"9.97 upbm affinity estimate (log intensity, higher = more binding, comparable within an allelic series)"
same,binding signal,HOXB9 [8],"11.8 upbm affinity estimate (log intensity, higher = more binding, comparable within an allelic series)"
same,binding signal,HOXC9 [15],"12.6 upbm affinity estimate (log intensity, higher = more binding, comparable within an allelic series)"
same,binding signal,HOXD13 [3],"10.7 upbm affinity estimate (log intensity, higher = more binding, comparable within an allelic series)"
same,binding signal,SHOX,"9.2 upbm affinity estimate (log intensity, higher = more binding, comparable within an allelic series)"
same,binding signal,HOXC9 [16],"12.5 upbm affinity estimate (log intensity, higher = more binding, comparable within an allelic series)"
same,binding signal,HOXD13 [4],"11.9 upbm affinity estimate (log intensity, higher = more binding, comparable within an allelic series)"
same,binding signal,HOXC10 [17],"12 upbm affinity estimate (log intensity, higher = more binding, comparable within an allelic series)"
same,binding signal,HOXD13 [5],"11.7 upbm affinity estimate (log intensity, higher = more binding, comparable within an allelic series)"
same,binding signal,HOXB9 [10],"11.5 upbm affinity estimate (log intensity, higher = more binding, comparable within an allelic series)"
same,binding signal,HOXC9 [18],"10.9 upbm affinity estimate (log intensity, higher = more binding, comparable within an allelic series)"
same,binding signal,HOXA7 [11],"8.81 upbm affinity estimate (log intensity, higher = more binding, comparable within an allelic series)"
same,binding signal,HOXB6 [19],"11.9 upbm affinity estimate (log intensity, higher = more binding, comparable within an allelic series)"
CCAGCCCA,binding signal,HESX1 [1],"6.47 upbm affinity estimate (log intensity, higher = more binding, comparable within an allelic series)"
same,binding signal,HESX1 [2],"6.55 upbm affinity estimate (log intensity, higher = more binding, comparable within an allelic series)"
GACTCGGC,binding signal,SHOX,"7.19 upbm affinity estimate (log intensity, higher = more binding, comparable within an allelic series)"
CAGGGGGC,binding signal,SHOX,"7.01 upbm affinity estimate (log intensity, higher = more binding, comparable within an allelic series)"
GACGCCGC,binding signal,PAX4 [7],"9.17 upbm affinity estimate (log intensity, higher = more binding, comparable within an allelic series)"
same,binding signal,PAX4 [9],"9.2 upbm affinity estimate (log intensity, higher = more binding, comparable within an allelic series)"
AAGTTCCC,binding signal,HESX1 [1],"6.56 upbm affinity estimate (log intensity, higher = more binding, comparable within an allelic series)"
same,binding signal,HESX1 [2],"6.65 upbm affinity estimate (log intensity, higher = more binding, comparable within an allelic series)"
CGGGAGAG,binding signal,HOXB9 [8],"8.56 upbm affinity estimate (log intensity, higher = more binding, comparable within an allelic series)"
same,binding signal,SHOX,"7.16 upbm affinity estimate (log intensity, higher = more binding, comparable within an allelic series)"
same,binding signal,HOXB9 [10],"8.56 upbm affinity estimate (log intensity, higher = more binding, comparable within an allelic series)"
CAAATGGG,binding signal,HESX1 [1],"6.88 upbm affinity estimate (log intensity, higher = more binding, comparable within an allelic series)"
same,binding signal,HESX1 [2],"6.73 upbm affinity estimate (log intensity, higher = more binding, comparable within an allelic series)"
